ALDH1A1 inh – ALDH1A1 (human) enzyme inhibition | P00352 | hit rate 7.3% among 220,000 | Purified ALDH1A1, NADH fluorescence, propionaldehyde substrate | AID 1030 | Potency, µM (series often up to 75.3 µM), without a hit: at the top dose activity, negative = inhibition, actives largely listed as inhibitors;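 note: potency is the fitted concentration of half-maximal effect; plate controls were no enzyme wells and a reference inhibitor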
Target sequence (P00352 whole entry, looked up): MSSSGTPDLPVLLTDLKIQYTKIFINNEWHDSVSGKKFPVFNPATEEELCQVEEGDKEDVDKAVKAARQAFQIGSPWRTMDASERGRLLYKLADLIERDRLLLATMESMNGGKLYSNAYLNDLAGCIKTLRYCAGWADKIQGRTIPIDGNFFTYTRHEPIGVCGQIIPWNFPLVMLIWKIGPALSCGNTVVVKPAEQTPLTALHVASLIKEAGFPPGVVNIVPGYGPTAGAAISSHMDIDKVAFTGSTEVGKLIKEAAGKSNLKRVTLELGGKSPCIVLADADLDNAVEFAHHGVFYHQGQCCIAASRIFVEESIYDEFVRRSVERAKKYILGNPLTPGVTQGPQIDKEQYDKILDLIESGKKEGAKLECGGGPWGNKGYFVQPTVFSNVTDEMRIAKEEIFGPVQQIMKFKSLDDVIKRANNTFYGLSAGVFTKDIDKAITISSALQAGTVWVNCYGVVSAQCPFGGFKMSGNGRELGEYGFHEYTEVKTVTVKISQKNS
HPGD block – blocks human HPGD enzyme activity. Potency, µM, for the others: top-dose activity change, negative = inhibition, hits mostly inhibitors. P15428. purified HPGD, NADH fluorescence kinetic, PGE2 substrate. hit rate 4.3% among 150,000. AID 894; note: potency is the fitted concentration of half-maximal effect
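NADH formation kinetics: reaction with 30 uM PGE2 and 1 mM NAD+ (final), 20 nM enzyme, Tris-HCl pH 8 with Tween 20, after 15 min compound preincubation at room temperature. Fluorescence change, last versus first of five reads.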
PNC assembly inh – blocks assembly of the perinucleolar compartment; PC3M PTB-GFP, PNC prevalence imaging, 16 h; stronger effect = lower value; activity change (PNC), negative = inhibition, % at 10 µM; hit rate 3.1% among 140,000; AID 2417;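 active = readout at or below -70, meaning at least 70% loss of cells showing the perinucleolar compartment, a nuclear body marking cancer cells; inconclusive = readout between -30 and a set limit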;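 note: plate controls were DMSO wells for no effect and camptothecin positive control wells for full effect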
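Compounds are pinned in duplicate onto adhered PC3M cells stably expressing GFP-tagged PTB and incubated 16 h at 37 C. Cells are then fixed, nuclei stained with Hoechst, and PNC-positive cells counted.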
* hit, by the source's call; u = inconclusive; x = not tested or not shown; ! = not confirmed by another sample; [ ] = dose if it differs, or a comment. Compounds with a hit are over-represented: about 11% of the library has one in this group of screens. Unless noted, calls come from the whole dose curve; as a rule, active = well fitted inhibition curve with a large enough effect (not every such curve was filed as active); inconclusive = small, poorly fitted or top-dose-only effect, or another doubt; inactive = no such curve, though single readings can be large or run the other way. Unless noted, % is set by controls: 0 for no effect and ±100 for the full control effect.

SMILES | ALDH1A1 inh | HPGD block | PNC assembly inh
CC1(C)CC(=O)C2=C(C1)OC(c1cccs1)C(C#N)=C2N (configuration not stated) | 11µM* | -16% | -3
COc1cc(Cl)cc(C2NC(=O)NC(C)=C2C(C)=O)c1OCC(=O)O (configuration not stated) | 2.2µM* | -9% | 27
Cn1cccc1C(=O)N1CCC2(CCCN(C(=O)Nc3ccccc3)C2)CC1 | -5% | -2% | x
CCOC(=O)c1sc(/N=C/N(C)C)nc1C | -4% | -15% | 30
CC(C)C[C@@H](CC(=O)N[C@H](CC(=O)N[C@@H]1CCNC[C@H]1C(=O)N[C@H](CC(=O)N[C@@H](CCC(=O)O)CC(=O)O)Cc1ccccc1)C(C)C)NC(=O)[C@@H]1CNCC[C@H]1N | 2% | -3% | x
COc1cc(OC)cc(-c2nnc(SCC(=O)N(C(C)C)C(C)C)o2)c1 | 11% | -9% | u
O=C(CN1CCCCCC1)Nc1ccc(Br)cc1 | 10% | -6% | -14
O=C(COc1ccccc1)N/N=C/c1ccc2c(c1)OCO2 | -1% | x | x
COC(=O)c1ccccc1NC(=S)NC(=O)c1ccccc1 | u | u | 1
COc1ccc(CCN(C)C(=O)C2CCN(Cc3cccc(OC)c3OC)CC2)cc1OC | -12% | x | x
CCOCc1nnc(NC(=O)c2cc(C(=O)OC)cc([N+](=O)[O-])c2)s1 | -12% | x | x
CCN=C1SC(C(=O)Nc2ccccc2)CC(=O)N1CC (configuration not stated) | u | -11% | -85*
COc1ccc(CCNC(=O)CSc2n[nH]c(C)c2[N+](=O)[O-])cc1OC | 28µM* | x | x
O=C1C2=C(S[C@@H]3O[C@H](CO)[C@@H](O)[C@H](O)[C@H]3O2)C(=O)c2ccccc21 | 1.4µM* | u | x
CCC(=O)OCC(=O)[C@@]1(OC(=O)CC)[C@@H](C)C[C@@H]2[C@H]3CCC4=CC(=O)C=C[C@]4(C)[C@@]3(F)[C@@H](O)C[C@@]21C | -1% | -8% | x
CCCCOc1ccc(C2C(C(=O)c3ccc(C)o3)=C(O)C(=O)N2CC2CCCO2)cc1 (configuration not stated) | u | -21% | 18
CCN(CC)C(=O)c1cccc2c1C(=O)c1ccccc1-2 | -3% | -5% | u
CC(C)NC(=O)CSc1nc2ccccc2n1CC(=O)N(C(C)C)C(C)C | 6% | x | x
Cc1cc(C)c(C)c(S(=O)(=O)N2CCN(c3ccc(O)cc3)CC2)c1C | 22µM* | x | x
Cc1cccc(C)c1NC(=O)CCCSc1nnc(-c2ccco2)o1 | 5% | -6% | 33
Cc1nc2ccccn2c1C(=O)NC1CCCc2ccccc21 (configuration not stated) | 5% | x | x
CCCCCCCCNC(C)C(O)c1ccc(SC(C)C)cc1 (configuration not stated) | 7.9µM*! | -3% | -115*
COP(=O)(OC)c1nc(-c2ccccc2)oc1N1CCOCC1 | u | u | -16
O=C(c1nn2c(C(F)(F)F)cc(-c3ccco3)nc2c1Br)N1CCCc2ccccc21 | 7.9µM* | -26% | u
COC(=O)c1c(N2C(=O)CC(Sc3ccccc3C(=O)O)C2=O)sc2c1CCCC2 (configuration not stated) | 0.45µM* | x | x
SMILES | ALDH1A1 inh | HPGD block | PNC assembly inh
O=C(Nc1cccc2ncccc12)c1ccc(OCc2ccccc2)cc1 | 0% | x | x
CSc1sc(C(=O)O)c(C)c1C(C)=O | 2% | -12% | -10
CN1C(=O)C(O)(CC(=O)c2cccc(-n3cccc3)c2)c2ccccc21 (configuration not stated) | u | -20% | -20
CCN(CC)C(=O)c1cc(C(C)(C)C)c(O)c(C(C)(C)C)c1 | 1% | -8% | u
CC(=O)OC1CC(C)OC(C)O1 (configuration not stated) | 9% | 1% | x
COc1ccc(NC(=O)Cn2cnc3c(nnn3-c3ccc(C)cc3)c2=O)cc1 | 7% | x | x
CCC(C)Oc1cccc(OCCCCN2C(=O)NC(C)(C)C2=O)c1 (configuration not stated) | -12% | -8% | -96*
O=C(O)c1ccc(N2CCCCC2)cc1 | 2% | -14% | 12
CCCC(=O)OCCNc1cc(SCCC(=O)OC)c2nonc2c1[N+](=O)[O-] | 10µM* | 28µM* | -12
COc1cc(/C=N/n2nnnc2Nc2ccccc2)cc(OC)c1OC | u | -17% | 41
Cc1ccc(NC(=O)Cn2cccc2)cc1 | -10% | x | x
CCCNC(=O)OC[C@@H]1O[C@H](CCO/N=C(\C)CCN2CCCc3nc(C)c(C)cc32)C=C[C@@H]1Oc1ccc(OC)cc1 | 0%[13.5 µM] | x | x
COc1cccc(C2c3[nH]c4ccccc4c3CCN2C(=O)Cn2cncn2)c1OC (configuration not stated) | 9.5µM* | x | x
COc1cccc(C2c3c(oc4cc(C)c(C)cc4c3=O)C(=O)N2CCCN(C)C)c1 (configuration not stated) | 28µM* | -11% | u
CCCCOC(=O)Nc1nnc(Cc2ccc(Cl)cc2)s1 | 11% | x | x
Clc1ccccc1OCc1nc(-c2ccncc2)no1 | 14% | -28% | -17
COc1cc2c(cc1OC)C(C1C(=O)CCCC1=O)N(C(=O)CCl)CC2 (configuration not stated) | u | -8% | u
COc1ccccc1CN1CCSCC1 | -9% | 5% | u
Cc1ccc(C)c(S(=O)(=O)Nc2ccc(C(=O)NCCc3ccccn3)cc2)c1 | -8% | x | x
Cc1ccc(NC(=O)Cn2cnc3cc([N+](=O)[O-])ccc3c2=O)c(Cl)c1 | 2.8µM* | x | x
OCCC1CN(Cc2cccn2-c2nccs2)CCN1Cc1ccc(F)c(F)c1 (configuration not stated) | 8% | x | x
NS(=O)(=O)c1ccc(NC(=S)N2CCN(c3ccccc3)CC2)cc1 | 15% | -7% | u
Cn1cnc([N+](=O)[O-])c1Sc1nc(N)nc2c1ncn2[C@H]1C[C@H](O)[C@@H](CO)O1 | 5%[13.5 µM] | -8% | x
COc1ccc2c(c1)O[C@@H](c1ccc3c(c1)OCO3)[C@H](O)C2=O | -6% | -6% | x
COc1ccc(N(CC(O)Cn2cnc3ccccc32)S(=O)(=O)c2ccc(C)cc2)cc1 (configuration not stated) | u | -8% | -15
SMILES | ALDH1A1 inh | HPGD block | PNC assembly inh
CC1(C)C([N+](=O)[O-])C(c2ccc(Cl)cc2)NC(c2ccc(Cl)cc2)C1[N+](=O)[O-] (configuration not stated) | -24% | -9% | -8
CN(C)CN1C(=O)S/C(=C2/C(=O)N(CN(C)C)c3ccccc32)C1=O | -2%[13.5 µM] | 0% | x
CCCC(=O)NCCc1c(I)[nH]c2ccc(OC)cc12 | 20µM* | x | x
Cn1cnc2cc(OC(=O)c3ccccc3)ccc21 | -9% | -7% | 23
CCNCC(=O)N1c2ccccc2CCc2ccc(NC(C)=O)cc21 | -3% | -11% | -105*
CCOc1ccc(C2c3c(oc4cc(C)c(C)cc4c3=O)C(=O)N2CCCN2CCOCC2)cc1 (configuration not stated) | 7.9µM* | -19% | 13
Cc1ccc(Cc2nc(-c3cccnc3)no2)cc1 | -5% | -16% | -27
COCCn1c(C23CC4CC(CC(C4)C2)C3)n[nH]c1=S | -101% | 25µM* | 3
Cc1cnc(C(=O)Nc2ccc(N3CCCCC3)cc2)cn1 | 2% | x | x
CN1C(c2ccc(F)cc2)=CS/C1=C(/C#N)c1nnc(N2CCOCC2)n1-c1ccccc1 | 0.79µM* | -3% | 29
CC(=O)c1ccc(N2CCN(Cc3nc(Cc4ccccc4)no3)CC2)cc1 | 18µM* | x | x
O=C(CCN1CCCCC1)c1ccc2c(c1)OCO2 | u | u | 8
COc1ccc2c(Cl)c(C(N)=O)sc2c1 | -1% | -13% | 23

Bioassay records (PubChem BioAssay)
